# According to the supplement of paper PMC11732987, “Enantioselective OTUD7B fragment discovery through chemoproteomics screening and high-throughput optimisation” (Communications Chemistry, 2025):
# Values without a mark were called inactive.
# Key:
# Assay in all cases: log2 ratio of Biotin-Ahx-Ub-VS probe labelling (fragment/DMSO); higher = less target engagement (more negative = stronger competition), active = hit call of the paper (q ≤ 0.05, log2 ratio ≤ -1)
# Conditions in all cases: compound concentration: 200 uM; treatment time: 3 h
# [1] = target: USP9X (UniProt Q93008)
# Outline: (§1)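 Fragment (200 µM) or vehicle was incubated for 3 h with triplicate HEK293T lysate samples of 495 µg, which were then treated with Biotin-Ahx-Ub-VS at 0.5 µM final for 1 h. Labelled DUBs were enriched on NeutrAvidin, digested with LysC and trypsin, and analysed by diaPASEF LC-MS/MS. Values are average log2 fragment/vehicle ratios from an unpaired t-test on global-median-normalised Spectronaut label-free quantities, using proteins with ≥2 unique peptides.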
# [2] = target: UniProt O00487
# Outline: as §1
# [3] = target: UniProt O00507
# Outline: as §1
# [4] = target: UniProt P51784
# Outline: as §1
# [5] = target: T1, UniProt Q5T2D3
# T1 sequence (whole entry): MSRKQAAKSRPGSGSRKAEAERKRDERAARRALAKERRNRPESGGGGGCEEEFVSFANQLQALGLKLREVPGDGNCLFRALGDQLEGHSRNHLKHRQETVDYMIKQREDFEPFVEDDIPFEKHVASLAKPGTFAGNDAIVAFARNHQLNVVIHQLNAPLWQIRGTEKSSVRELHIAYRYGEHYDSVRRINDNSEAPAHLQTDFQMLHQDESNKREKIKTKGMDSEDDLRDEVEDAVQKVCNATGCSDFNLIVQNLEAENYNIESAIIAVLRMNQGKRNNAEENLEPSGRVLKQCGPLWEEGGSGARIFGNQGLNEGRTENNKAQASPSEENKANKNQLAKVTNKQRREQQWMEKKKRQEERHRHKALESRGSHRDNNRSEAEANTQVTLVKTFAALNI
# Outline: as §1
# [6] = target: T2, UniProt Q8TE49
# T2 sequence (whole entry): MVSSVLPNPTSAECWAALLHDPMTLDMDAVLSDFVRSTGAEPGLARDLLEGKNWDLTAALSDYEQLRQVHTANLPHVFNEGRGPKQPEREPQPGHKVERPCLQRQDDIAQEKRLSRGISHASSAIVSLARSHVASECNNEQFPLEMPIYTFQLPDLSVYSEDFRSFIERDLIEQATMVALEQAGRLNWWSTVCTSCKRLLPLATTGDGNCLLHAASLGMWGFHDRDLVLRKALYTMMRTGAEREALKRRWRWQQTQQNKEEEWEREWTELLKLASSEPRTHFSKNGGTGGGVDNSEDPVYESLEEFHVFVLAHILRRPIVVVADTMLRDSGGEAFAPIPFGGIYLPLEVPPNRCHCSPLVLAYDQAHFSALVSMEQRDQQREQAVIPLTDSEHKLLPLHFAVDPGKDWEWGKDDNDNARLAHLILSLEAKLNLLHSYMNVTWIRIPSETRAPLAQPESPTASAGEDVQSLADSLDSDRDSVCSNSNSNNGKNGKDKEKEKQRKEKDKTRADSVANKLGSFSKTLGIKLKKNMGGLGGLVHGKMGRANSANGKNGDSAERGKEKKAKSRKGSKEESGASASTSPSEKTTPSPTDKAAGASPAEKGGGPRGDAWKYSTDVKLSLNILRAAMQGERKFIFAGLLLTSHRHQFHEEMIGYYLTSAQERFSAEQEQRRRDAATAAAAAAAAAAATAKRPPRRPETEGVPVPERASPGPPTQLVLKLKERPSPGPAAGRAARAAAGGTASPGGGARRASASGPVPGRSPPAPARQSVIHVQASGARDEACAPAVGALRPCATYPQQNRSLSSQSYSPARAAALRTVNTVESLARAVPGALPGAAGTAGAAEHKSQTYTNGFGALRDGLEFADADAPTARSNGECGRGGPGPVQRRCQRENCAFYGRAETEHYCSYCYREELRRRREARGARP
# Outline: as §1
# [7] = target: T3, UniProt Q9P2H5
# T3 sequence (whole entry): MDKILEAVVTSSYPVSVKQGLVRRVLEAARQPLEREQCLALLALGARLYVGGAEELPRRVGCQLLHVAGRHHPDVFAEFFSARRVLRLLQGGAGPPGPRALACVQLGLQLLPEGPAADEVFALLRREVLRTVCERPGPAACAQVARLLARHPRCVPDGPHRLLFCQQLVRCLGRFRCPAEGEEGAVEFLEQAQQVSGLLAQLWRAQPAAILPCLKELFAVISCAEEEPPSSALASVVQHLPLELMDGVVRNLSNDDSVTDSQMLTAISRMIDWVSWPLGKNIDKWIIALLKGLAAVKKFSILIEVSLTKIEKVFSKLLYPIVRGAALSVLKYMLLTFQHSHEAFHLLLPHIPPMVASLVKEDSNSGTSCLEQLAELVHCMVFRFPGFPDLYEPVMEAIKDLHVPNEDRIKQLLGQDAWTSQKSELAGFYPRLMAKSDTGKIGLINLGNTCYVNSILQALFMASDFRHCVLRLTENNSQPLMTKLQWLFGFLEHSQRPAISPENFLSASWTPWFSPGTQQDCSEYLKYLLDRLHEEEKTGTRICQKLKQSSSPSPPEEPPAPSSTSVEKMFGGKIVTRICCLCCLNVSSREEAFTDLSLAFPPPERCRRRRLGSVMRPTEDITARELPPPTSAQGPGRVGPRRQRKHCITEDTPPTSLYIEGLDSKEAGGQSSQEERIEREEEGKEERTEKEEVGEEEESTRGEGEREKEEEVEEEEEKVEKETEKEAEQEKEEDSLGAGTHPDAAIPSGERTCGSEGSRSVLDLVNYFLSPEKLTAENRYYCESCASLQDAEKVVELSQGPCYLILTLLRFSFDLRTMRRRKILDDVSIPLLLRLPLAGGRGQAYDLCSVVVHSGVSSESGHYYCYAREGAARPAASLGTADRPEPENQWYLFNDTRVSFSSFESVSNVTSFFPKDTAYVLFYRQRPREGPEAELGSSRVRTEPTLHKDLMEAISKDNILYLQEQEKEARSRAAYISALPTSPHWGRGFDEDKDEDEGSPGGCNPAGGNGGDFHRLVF
# Outline: as §1
# [8] = target: T4, UniProt Q9UGI0
# T4 sequence (whole entry): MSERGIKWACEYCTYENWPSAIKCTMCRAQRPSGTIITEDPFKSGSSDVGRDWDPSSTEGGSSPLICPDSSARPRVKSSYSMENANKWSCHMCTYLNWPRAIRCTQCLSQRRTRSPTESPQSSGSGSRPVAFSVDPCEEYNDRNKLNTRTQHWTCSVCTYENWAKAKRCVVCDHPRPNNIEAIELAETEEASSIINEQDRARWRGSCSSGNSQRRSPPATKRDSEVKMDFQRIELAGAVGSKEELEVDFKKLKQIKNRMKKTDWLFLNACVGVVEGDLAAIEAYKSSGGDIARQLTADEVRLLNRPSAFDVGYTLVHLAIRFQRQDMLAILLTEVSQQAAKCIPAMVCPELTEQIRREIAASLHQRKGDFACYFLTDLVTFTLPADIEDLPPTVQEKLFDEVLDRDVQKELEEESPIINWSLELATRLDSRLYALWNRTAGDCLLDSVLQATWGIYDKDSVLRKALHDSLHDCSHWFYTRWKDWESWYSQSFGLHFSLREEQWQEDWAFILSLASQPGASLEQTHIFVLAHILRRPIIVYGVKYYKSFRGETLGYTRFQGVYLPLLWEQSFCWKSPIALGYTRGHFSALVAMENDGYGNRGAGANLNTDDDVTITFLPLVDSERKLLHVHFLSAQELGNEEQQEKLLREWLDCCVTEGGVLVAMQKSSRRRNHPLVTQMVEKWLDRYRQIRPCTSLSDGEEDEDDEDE
# Outline: as §1
# [9] = target: T5, YOD1 (UniProt Q5VVQ6)
# T5 sequence (whole entry): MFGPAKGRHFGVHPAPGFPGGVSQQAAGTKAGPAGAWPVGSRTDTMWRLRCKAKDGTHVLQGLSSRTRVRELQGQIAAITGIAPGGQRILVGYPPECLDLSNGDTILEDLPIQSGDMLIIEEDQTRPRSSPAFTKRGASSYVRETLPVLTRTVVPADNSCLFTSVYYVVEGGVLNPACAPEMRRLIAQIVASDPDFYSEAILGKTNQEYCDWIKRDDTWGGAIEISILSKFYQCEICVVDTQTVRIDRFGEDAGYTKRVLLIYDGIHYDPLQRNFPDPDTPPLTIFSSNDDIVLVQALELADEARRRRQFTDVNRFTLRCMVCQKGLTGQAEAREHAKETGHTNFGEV
# Outline: as §1
# Sequence of UniProt P51784 (P51784 whole entry): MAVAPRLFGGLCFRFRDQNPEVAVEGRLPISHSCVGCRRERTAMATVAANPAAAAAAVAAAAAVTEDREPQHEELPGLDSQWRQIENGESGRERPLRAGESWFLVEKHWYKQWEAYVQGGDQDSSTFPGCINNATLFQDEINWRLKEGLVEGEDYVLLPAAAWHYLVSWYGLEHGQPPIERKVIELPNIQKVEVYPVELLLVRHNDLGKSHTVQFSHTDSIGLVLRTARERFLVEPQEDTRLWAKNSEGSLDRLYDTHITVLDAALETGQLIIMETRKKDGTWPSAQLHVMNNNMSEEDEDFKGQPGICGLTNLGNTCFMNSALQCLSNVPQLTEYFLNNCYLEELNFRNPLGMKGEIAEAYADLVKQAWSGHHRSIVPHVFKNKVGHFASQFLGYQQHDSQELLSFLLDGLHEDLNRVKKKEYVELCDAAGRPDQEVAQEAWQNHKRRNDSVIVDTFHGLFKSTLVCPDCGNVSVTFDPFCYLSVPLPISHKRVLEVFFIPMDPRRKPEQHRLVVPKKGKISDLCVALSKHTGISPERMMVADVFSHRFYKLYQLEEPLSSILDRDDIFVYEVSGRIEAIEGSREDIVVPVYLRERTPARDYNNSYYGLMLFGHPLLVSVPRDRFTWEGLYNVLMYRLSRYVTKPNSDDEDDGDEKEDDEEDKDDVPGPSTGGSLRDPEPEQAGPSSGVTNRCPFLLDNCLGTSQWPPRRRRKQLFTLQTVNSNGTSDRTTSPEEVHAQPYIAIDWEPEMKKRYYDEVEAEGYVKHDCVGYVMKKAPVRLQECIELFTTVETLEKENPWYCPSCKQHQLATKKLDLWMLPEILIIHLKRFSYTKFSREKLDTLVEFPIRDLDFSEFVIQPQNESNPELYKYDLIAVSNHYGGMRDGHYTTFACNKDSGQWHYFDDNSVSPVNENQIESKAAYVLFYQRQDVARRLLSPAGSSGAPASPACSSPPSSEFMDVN
# Sequence of UniProt O00507 (O00507 whole entry): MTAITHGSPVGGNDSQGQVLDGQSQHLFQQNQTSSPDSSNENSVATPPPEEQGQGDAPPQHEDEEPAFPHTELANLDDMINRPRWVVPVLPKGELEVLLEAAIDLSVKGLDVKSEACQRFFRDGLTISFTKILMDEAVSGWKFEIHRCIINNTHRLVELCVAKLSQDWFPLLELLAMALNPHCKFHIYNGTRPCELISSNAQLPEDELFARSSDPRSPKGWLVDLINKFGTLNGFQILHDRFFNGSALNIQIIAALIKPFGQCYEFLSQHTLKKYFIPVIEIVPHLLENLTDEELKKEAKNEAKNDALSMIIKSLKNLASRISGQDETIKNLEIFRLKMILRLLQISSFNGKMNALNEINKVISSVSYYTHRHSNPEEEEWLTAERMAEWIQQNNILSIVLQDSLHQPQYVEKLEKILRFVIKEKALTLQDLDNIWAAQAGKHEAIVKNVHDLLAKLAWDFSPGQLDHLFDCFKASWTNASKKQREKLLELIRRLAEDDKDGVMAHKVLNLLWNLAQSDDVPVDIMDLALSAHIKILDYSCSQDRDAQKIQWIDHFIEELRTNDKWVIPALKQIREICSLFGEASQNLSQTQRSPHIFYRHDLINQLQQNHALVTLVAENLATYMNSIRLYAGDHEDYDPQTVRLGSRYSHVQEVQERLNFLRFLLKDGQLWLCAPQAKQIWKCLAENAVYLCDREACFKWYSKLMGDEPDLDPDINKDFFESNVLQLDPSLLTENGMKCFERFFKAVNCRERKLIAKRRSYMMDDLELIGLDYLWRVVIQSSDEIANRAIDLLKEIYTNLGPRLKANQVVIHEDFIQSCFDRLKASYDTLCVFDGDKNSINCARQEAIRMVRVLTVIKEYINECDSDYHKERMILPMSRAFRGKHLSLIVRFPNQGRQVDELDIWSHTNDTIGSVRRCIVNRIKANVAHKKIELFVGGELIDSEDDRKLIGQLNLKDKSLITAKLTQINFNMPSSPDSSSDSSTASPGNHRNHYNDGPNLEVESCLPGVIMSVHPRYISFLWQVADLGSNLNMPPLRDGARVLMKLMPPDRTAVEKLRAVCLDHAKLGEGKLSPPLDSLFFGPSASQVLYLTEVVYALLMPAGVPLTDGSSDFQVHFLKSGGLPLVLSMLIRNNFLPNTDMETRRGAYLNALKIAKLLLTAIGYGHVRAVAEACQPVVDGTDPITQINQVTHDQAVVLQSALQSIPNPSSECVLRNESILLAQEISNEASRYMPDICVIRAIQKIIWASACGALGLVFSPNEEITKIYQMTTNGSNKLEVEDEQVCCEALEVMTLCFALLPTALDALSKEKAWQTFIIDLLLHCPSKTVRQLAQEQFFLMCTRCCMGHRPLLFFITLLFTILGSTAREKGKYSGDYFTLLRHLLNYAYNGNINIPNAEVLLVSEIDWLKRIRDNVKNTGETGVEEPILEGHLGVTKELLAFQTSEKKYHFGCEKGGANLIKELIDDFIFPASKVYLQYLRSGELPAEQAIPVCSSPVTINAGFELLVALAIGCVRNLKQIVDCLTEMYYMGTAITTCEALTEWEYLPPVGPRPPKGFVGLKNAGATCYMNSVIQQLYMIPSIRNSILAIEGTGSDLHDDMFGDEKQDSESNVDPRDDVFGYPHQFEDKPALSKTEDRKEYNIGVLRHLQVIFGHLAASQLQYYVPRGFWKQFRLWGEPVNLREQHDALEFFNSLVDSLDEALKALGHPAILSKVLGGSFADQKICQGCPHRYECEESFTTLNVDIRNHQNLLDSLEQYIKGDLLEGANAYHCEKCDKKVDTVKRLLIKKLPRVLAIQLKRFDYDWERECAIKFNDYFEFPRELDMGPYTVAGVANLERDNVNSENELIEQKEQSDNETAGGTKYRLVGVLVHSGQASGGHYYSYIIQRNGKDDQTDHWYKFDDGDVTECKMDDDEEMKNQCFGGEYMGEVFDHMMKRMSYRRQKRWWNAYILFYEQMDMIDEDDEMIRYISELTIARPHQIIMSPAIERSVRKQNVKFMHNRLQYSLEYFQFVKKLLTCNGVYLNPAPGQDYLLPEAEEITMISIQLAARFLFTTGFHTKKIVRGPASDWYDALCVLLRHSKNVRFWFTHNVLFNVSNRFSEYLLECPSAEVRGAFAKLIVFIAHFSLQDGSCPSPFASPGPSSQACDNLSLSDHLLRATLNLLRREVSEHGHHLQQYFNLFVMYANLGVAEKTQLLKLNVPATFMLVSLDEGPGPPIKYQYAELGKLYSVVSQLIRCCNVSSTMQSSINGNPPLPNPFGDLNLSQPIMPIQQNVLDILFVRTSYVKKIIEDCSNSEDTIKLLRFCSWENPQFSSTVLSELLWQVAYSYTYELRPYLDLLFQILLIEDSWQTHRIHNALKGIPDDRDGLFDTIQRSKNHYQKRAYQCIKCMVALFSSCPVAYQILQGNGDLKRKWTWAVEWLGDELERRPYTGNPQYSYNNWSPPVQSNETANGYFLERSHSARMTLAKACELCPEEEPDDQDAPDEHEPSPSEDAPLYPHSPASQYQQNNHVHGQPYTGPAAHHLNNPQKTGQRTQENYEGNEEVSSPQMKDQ
# Sequence of UniProt O00487 (O00487 whole entry): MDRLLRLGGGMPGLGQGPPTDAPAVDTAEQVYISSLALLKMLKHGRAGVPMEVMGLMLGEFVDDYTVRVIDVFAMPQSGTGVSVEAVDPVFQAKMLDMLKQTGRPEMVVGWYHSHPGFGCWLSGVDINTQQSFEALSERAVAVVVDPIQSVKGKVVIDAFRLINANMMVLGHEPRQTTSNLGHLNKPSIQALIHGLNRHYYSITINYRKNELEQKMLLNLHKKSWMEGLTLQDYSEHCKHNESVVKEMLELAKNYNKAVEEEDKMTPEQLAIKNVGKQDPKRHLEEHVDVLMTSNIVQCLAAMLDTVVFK
smiles,measurement,setting,value
CN1C(=O)c2ccc(NC(=O)CCl)cc2C1=O,log2 ratio of Biotin-Ahx-Ub-VS probe labelling,[1],-0.202
same,log2 ratio of Biotin-Ahx-Ub-VS probe labelling,[2],0.0214
same,log2 ratio of Biotin-Ahx-Ub-VS probe labelling,[3],-0.092
same,log2 ratio of Biotin-Ahx-Ub-VS probe labelling,[4],-0.0657
same,log2 ratio of Biotin-Ahx-Ub-VS probe labelling,[5],-0.265
same,log2 ratio of Biotin-Ahx-Ub-VS probe labelling,[6],-1.43 (active)
same,log2 ratio of Biotin-Ahx-Ub-VS probe labelling,[7],-0.23
same,log2 ratio of Biotin-Ahx-Ub-VS probe labelling,[8],-0.559
same,log2 ratio of Biotin-Ahx-Ub-VS probe labelling,[9],-0.0267
